As usually defined, the Kd is the constant that tells how readily two partners part at equilibrium. Read a high Kd as a looser complex.

The text below walks through data of publication PMC5540273 (PLoS ONE, 2017).

SMILES strings stand for the structures.

For one assay, the system named is T1, YANK2.
T1 construct: gene STK32B

The test system of the next assay is AAK1. The settings on record: concentration: 1 μM, replicates: in singlicate; n = 1.
Another assay concerns ABL1-nonphosphorylated. The conditions noted are these: concentration: 1 μM, replicates: in singlicate; n = 1.
Another assay deals with ABL1-phosphorylated. The settings on record: concentration: 1 μM, replicates: in singlicate; n = 1.
The next assay has as its system ABL2. The settings on record: concentration: 1 μM, replicates: in singlicate; n = 1.
In a further assay the test system is T2, p38-alpha.
T2 construct: gene MAPK14

The test system of the next assay is T3, YSK4.
T3 construct: gene MAP3K19

The subject of the next assay is T4, p38-gamma.
T4 construct: gene MAPK12

The next assay deals with T5, YES.
T5 construct: gene YES1
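Throughout, for %Inh: KINOMEscan kinase panel screen.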
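Throughout, for Kd: kd values determined as follow-up on hits from a single-replicate KINOMEscan panel screen.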

As for `Nc1ncnc2c1ncn2-c1cccc2ccccc12` [SKF-97184], the dissociation constant (Kd) in the assay with YANK2 is above 10 µM. In addition, the “%Inh” value in the assay with AAK1 was determined as 0%; with ABL1-nonphosphorylated, 46%; in the assay with ABL1-phosphorylated, 26%; in the assay with ABL2, 0%.

As for `COc1cc(Nc2ccnc3ccc(C(F)(F)F)cc23)cc(OC)c1OC` [GW577382], the “%Inh” value with AAK1 is on record as 8%; with ABL1-nonphosphorylated, 27%; in the assay with ABL1-phosphorylated, 19%; in the assay on ABL2, 28%.

`COc1ccc(Nc2nccc(N3CCC(NS(=O)(=O)c4ccc(NC(C)=O)cc4)C3)n2)cc1` (stereo not shown) [GSK1379729] yielded a Kd with p38-alpha above 10 µM. The “%Inh” value in the assay with AAK1 is listed as 0%; in the assay on ABL1-nonphosphorylated it was 0%; in the assay on ABL1-phosphorylated, 0%; in the assay on ABL2, 20%.

For the compound `Nc1n[nH]c2nnc(-c3ccccc3)c(-c3ccccc3)c12` [GW554060], the “%Inh” value in the assay on AAK1 is 0%; in the assay with ABL1-nonphosphorylated, 0%; in the assay on ABL1-phosphorylated, 0%; in the assay with ABL2, 9%.

`CN1C(=O)C(Nc2cc(Cl)c(O)c(Cl)c2)=C(c2ccc(Cl)cc2)C1=O` [SB-404321]: the “%Inh” value is on record as 0% with AAK1, 30% in the assay on ABL1-nonphosphorylated, 0% in the assay with ABL1-phosphorylated and 0% in the assay with ABL2.

Turning to `COc1ccc(-c2coc3ccc(-c4nnc(SCc5cccc(C#N)c5)o4)cc23)cc1`, the “%Inh” value with AAK1 is on record as 0%; in the assay with ABL1-nonphosphorylated, 23%; with ABL1-phosphorylated, 0%; in the assay with ABL2, 0%.

As to `CC(C)(C)c1ccc(C(=O)Nc2cn3cc(-c4ccccc4)ccc3n2)cc1`, the “%Inh” value was 0% with AAK1, 74% in the assay with ABL1-nonphosphorylated, 55% in the assay with ABL1-phosphorylated and 21% with ABL2.

Turning to `COc1cc2nccc(Nc3cccc(Oc4ccccc4)c3)c2cc1OC.Cl` [GW284543], the “%Inh” value in the assay with AAK1 amounted to 0%; in the assay on ABL1-nonphosphorylated, 0%; in the assay on ABL1-phosphorylated, 0%; in the assay with ABL2, 15%.

`Nc1nccc2scc(-c3ccc4c(c3)CCN4C(=O)Cc3ccccc3)c12` [GSK2576924]: the “%Inh” value in the assay on AAK1 worked out at 8%; with ABL1-nonphosphorylated it was 0%; in the assay with ABL1-phosphorylated it was 0%; in the assay with ABL2, 1%.

`CCn1c(-c2nonc2N)nc2ccccc21` [SB-693162/GW549034] came in with a Kd in the assay on YSK4 of 0.01 µM. Besides, the “%Inh” value in the assay with AAK1 worked out at 29%; in the assay with ABL1-nonphosphorylated it was 53%; in the assay with ABL1-phosphorylated, 27%; in the assay with ABL2, 0%.

In the case of `COc1cc(Nc2nccc(N3CCC(NC(=O)C4COc5ccccc5O4)C3)n2)cc(OC)c1OC` (stereo not shown) [GSK1379761], the “%Inh” value in the assay with AAK1 is 66%; in the assay with ABL1-nonphosphorylated, 0%; with ABL1-phosphorylated it was 0%; in the assay on ABL2, 3%.

With `COc1cc2nccc(Nc3ccc(OCc4ccc(NC(C)=O)cc4)cc3)c2cc1OC.Cl` [GW440135], the “%Inh” value with AAK1 worked out at 0%; in the assay with ABL1-nonphosphorylated, 17%; with ABL1-phosphorylated, 0%; with ABL2, 4%.

Regarding `Cc1nc(N(C)[C@H]2CN(C(=O)CC#N)CC[C@H]2C)c2cc[nH]c2n1`, the “%Inh” value in the assay with AAK1 turned out to be 0%; with ABL1-nonphosphorylated it was 1%; with ABL1-phosphorylated, 2%; with ABL2 it was 1%.

Regarding `O=C(NCCNc1ccnc(Nc2ccc(F)cc2)n1)Nc1ccc2c(c1)OCO2` [GSK1379882], the Kd in the assay with ZAK is above 10 µM. Also, the “%Inh” value with AAK1 came out at 20%; in the assay with ABL1-nonphosphorylated it was 0%; with ABL1-phosphorylated it was 0%; in the assay with ABL2 it was 0%.

In the case of `CCC(=O)c1c(-c2ccccc2)c2cc(Cl)ccc2c(=O)n1Cc1ccc(C(=O)O)cc1`, the “%Inh” value in the assay on AAK1 was 0%; with ABL1-nonphosphorylated, 30%; in the assay with ABL1-phosphorylated, 0%; with ABL2 it was 15%.

Regarding `Nc1ncnc2c1ncn2-c1cccc(F)c1` [SKF-97560], the “%Inh” value in the assay on AAK1 came out at 0%; with ABL1-nonphosphorylated, 9%; with ABL1-phosphorylated, 14%; in the assay with ABL2, 8%.

In the assay on p38-gamma, `COc1ccc(-c2cc3c(C)nc(N)nc3n([C@H]3CC[C@H](O)CC3)c2=O)cn1` displayed a Kd above 10 µM. Further, the “%Inh” value with AAK1, in the assay on ABL1-nonphosphorylated, in the assay with ABL1-phosphorylated and with ABL2 was 0% in each case.

For `CCC(=O)c1c(-c2ccccc2)c2cc(Cl)ccc2c(=O)n1Cc1cc(S(C)(=O)=O)n(CCC(C)(C)O)n1`, the “%Inh” value in the assay with AAK1 came to 25%; in the assay with ABL1-nonphosphorylated, 6%; with ABL1-phosphorylated, 3%; in the assay on ABL2, 9%.

Consider `Cc1ccc(-c2ccc3c(ccc4sc5c(c43)NC[C@@H](C)N=C5N(C)C)n2)cn1`, for which the “%Inh” value in the assay with AAK1, in the assay on ABL1-nonphosphorylated, with ABL1-phosphorylated and in the assay on ABL2 was 0% in each case.

`OCCCNc1nccc(-c2c(-c3cccc(C(F)(F)F)c3)nn3cc(C(F)(F)F)ccc23)n1` [GW630813]: the affinity in the assay with p38-alpha, expressed as Kd, was 1.3 µM. Moreover, the “%Inh” value with AAK1, in the assay with ABL1-nonphosphorylated, in the assay on ABL1-phosphorylated and in the assay on ABL2 was 0% in each case.

`O=C(Nc1n[nH]c2cc(-c3ccccc3F)ccc12)C1CC1` [SB-733371]: in the assay with YSK4, the Kd was found to be 0.2 µM. The “%Inh” value with AAK1 was 9%; in the assay with ABL1-nonphosphorylated, 46%; in the assay on ABL1-phosphorylated, 21%; in the assay with ABL2, 9%.

In the assay on YSK4, `O=C(Nc1n[nH]c2nc(-c3ccccc3)c(Br)cc12)C1CC1` [SB-708998] had a Kd of 0.64 µM. In addition, the “%Inh” value in the assay on AAK1 came to 8%; in the assay with ABL1-nonphosphorylated it was 43%; with ABL1-phosphorylated, 11%; with ABL2, 2%.

As for `COc1cccc(C2=C(Nc3cccc(C(=O)O)c3)C(=O)NC2=O)c1` [SB-390770], the “%Inh” value in the assay with AAK1 is on record as 3%; in the assay on ABL1-nonphosphorylated, 0%; in the assay on ABL1-phosphorylated, 0%; in the assay on ABL2 it was 6%.

In the assay with YES, `COc1cc(OC)cc(-c2cc3cnc(N)nc3nc2NC(=O)NC(C)(C)C)c1` returned a Kd above 10 µM. Also, the “%Inh” value with AAK1 amounted to 15%; in the assay on ABL1-nonphosphorylated, 39%; with ABL1-phosphorylated, 0%; in the assay with ABL2, 0%.

In the assay on p38-alpha, `Nc1nc(-c2ccccc2F)c(-c2ccnc3ccccc23)s1` [GW560459] displayed a Kd of 0.24 µM. Further, the “%Inh” value in the assay with AAK1 is listed as 12%; in the assay with ABL1-nonphosphorylated, 0%; with ABL1-phosphorylated, 0%; with ABL2, 3%.

With `O=C(Nc1n[nH]c2nc(-c3ccccc3)c(Cl)cc12)C1CC1` [SB-734909], binding with YSK4 was put at a Kd of 7.7 µM. Besides, the “%Inh” value is on record as 28% with AAK1, 76% in the assay on ABL1-nonphosphorylated, 57% in the assay with ABL1-phosphorylated and 0% in the assay on ABL2.
